SMILES strings stand for the structures. Calls of active or inactive are those of the source. Unless noted, how the calls were made is not given here.

Assay [1] is described as follows: A549 cell viability effects, profiling panel, calcein-AM fluorescence, 48 h, basal (AID 1162). Further: test concentration not given here. Conditions: higher = more signal.
Assay [2] can be described thus: adipocyte viability effects, profiling panel, cell-based, 3T3-L1 adipocytes, calcein-AM fluorescence, 48 h, basal (AID 1163). Further: test concentration not given here. Conditions: 3T3-L1 adipocytes viability, higher = more signal.
A short description of assay [3]: HepG2 cell viability effects, profiling panel, calcein-AM fluorescence, 48 h, basal (AID 1164). Further: test concentration not given here. Conditions: higher = more signal.
Assay [4] is described as follows: MM1S cell viability effects, profiling panel, calcein-AM fluorescence, 48 h, basal (AID 1165).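 Further: viability of MM1S multiple myeloma cells under basal unstimulated conditions; test concentration not given here.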 Conditions: higher = more signal.
Assay [5] is described as follows: basal RPMI8226 viability, no added stimulus, profiling panel, cell-based, calcein-AM fluorescence, 48 h, PK04 Diversity Set (AID 1166).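 Further: cells grown under basal conditions without added stimulus; test concentration not given here.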 Conditions: RPMI8226 myeloma viability, higher = more signal.
Assay [6] in a line: basal HepG2 mitochondrial membrane potential changes, profiling panel, cell-based, JC-1 fluorescence, 24 h, 100 nL compound (AID 1167). Further: test concentration not given here. Conditions: higher = more signal.
The nature of assay [7]: basal 3T3-L1 adipocyte mitochondrial potential changes, profiling panel, cell-based, JC-1 fluorescence, 3T3-L1 adipocytes, 24 h, 100 nL compound (AID 1168). Further: test concentration not given here. The settings on record: JC-1 mitochondrial fluorescence, higher = more signal, called active from +8 up or from −8 down.
A short description of assay [8]: basal RPMI8226 mitochondrial membrane potential changes, profiling panel, cell-based, JC-1 fluorescence, 24 h, 100 nL compound (AID 1169). Further: test concentration not given here. The settings on record: RPMI8226 myeloma, JC-1 mitochondrial potential fluorescence, higher = more signal.
Assay [9] is described as follows: basal MM1S mitochondrial membrane potential changes, profiling panel, cell-based, JC-1 fluorescence, 24 h, 100 nL compound (AID 1170). Further: test concentration not given here. Conditions: higher = more signal.
Assay [10] in a line: A549 lung cancer cell viability effects, profiling panel, resazurin fluorescence, 24 h, PK04 Diversity Set (AID 1171). Further: test concentration not given here. The settings on record: higher = more signal, called active from +8 up or from −8 down.
Assay [11] in a line: HepG2 liver cancer cell viability effects, profiling panel, resazurin fluorescence, 24 h, PK04 Diversity Set (AID 1172). Further: test concentration not given here. The settings on record: higher = more signal. Background: Alamar Blue is a resazurin reagent that responds to reducing activity.
Assay [12] is described as follows: basal S. cerevisiae growth modulation, no modifier, primary screen, OD600, strain BY4716, 24 h, basal condition (AID 1173). The settings on record: OD600, 24 h, higher = more signal, called active from +8 up or from −8 down.
A short description of assay [13]: MM1S myeloma cell viability, profiling panel, resazurin fluorescence, basal, 24 h, PK04 Diversity Set (AID 1174).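 Further: MM1S multiple myeloma cell line; test concentration not given here.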 Conditions: higher = more signal, called active from +8 up or from −8 down.
Assay [14] addresses Dihydroorotate dehydrogenase (quinone), mitochondrial (Plasmodium falciparum (isolate 3D7)) (UniProt Q08210). Put plainly: PfDHODH enzyme inhibitors, primary screen, biochemical, C-terminal His tag, absorbance 600 nm (AID 1175).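 Further: recombinant parasite enzyme with a five histidine tag at its C terminus; test concentration not given here.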 Conditions: DCIP absorbance 600 nm, higher = more signal, called active from +8 up or from −8 down.
The nature of assay [15]: P. aeruginosa biofilm formation inhibitors, primary screen, strain PAO1, LB-PBS medium, absorbance 600 nm (AID 1176). Further: test concentration not given here. The settings on record: P. aeruginosa PAO1 growth/biofilm, A600, 12 h; higher = more signal.
Assay [16] is described as follows: S. cerevisiae RM11-1a growth modifiers, primary screen, strain RM11-1a, OD600, basal, 24 h (AID 1177).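 Further: cultures grown under basal conditions with no added stressor; test concentration not given here.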 The settings on record: OD600, 24 h, higher = more signal, called active from +8 up or from −8 down.
Assay [17] can be described thus: E. coli acrAB mutant growth effects, primary screen, E. coli filamentation inducers, strain DRC39, OD650, 24 h (AID 1178).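 Further: growth measured as culture turbidity by optical density at 650 nm; test concentration not given here.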 The settings on record: higher = more signal, called active from +8 up or from −8 down.
The nature of assay [18]: E. coli acrAB mutant growth effects, primary screen, E. coli filamentation inducers, strain DRC39, OD650, 48 h (AID 1179).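 Further: screen aims at cell division blockers that make cells filament.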 The settings on record: E. coli DRC39 delta-acrAB growth, higher = more signal, called active from +8 up or from −8 down.
Assay [19] is described as follows: RPMI8226 myeloma cell viability, profiling panel, resazurin fluorescence, basal, 24 h, PK04 Diversity Set (AID 1180).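 Further: RPMI8826 multiple myeloma cell line at 5000 cells per well; test concentration not given here.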 The settings on record: higher = more signal.
Assay [20] has as its target E3 ubiquitin-protein ligase XIAP (Homo sapiens) (UniProt P98170). Put plainly: XIAP binders, primary screen, biophysical, small-molecule microarray, fluorescence 635 nm (AID 1181).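 Further: score merges 667 nm emission and signal to noise over triplicate slides.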 Conditions: small-molecule microarray binding, higher = more signal.

Sequence of Dihydroorotate dehydrogenase (quinone), mitochondrial (Plasmodium falciparum (isolate 3D7)) (Q08210 whole entry, looked up): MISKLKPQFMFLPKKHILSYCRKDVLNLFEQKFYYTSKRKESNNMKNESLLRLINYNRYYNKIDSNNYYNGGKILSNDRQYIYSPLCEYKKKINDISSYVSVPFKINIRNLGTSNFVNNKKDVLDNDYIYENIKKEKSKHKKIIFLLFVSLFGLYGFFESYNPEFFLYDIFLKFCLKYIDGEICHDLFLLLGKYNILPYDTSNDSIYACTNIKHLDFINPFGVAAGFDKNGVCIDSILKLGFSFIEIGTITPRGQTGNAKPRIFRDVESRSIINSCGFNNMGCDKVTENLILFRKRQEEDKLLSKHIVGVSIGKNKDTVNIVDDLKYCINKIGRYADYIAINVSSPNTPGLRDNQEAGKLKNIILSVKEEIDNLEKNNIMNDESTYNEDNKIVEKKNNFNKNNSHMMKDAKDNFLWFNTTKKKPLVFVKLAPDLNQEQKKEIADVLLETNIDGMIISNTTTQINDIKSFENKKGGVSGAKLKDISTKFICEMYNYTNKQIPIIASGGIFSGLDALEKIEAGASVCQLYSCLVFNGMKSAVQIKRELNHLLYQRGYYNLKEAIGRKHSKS
Sequence of E3 ubiquitin-protein ligase XIAP (Homo sapiens) (P98170 whole entry, looked up): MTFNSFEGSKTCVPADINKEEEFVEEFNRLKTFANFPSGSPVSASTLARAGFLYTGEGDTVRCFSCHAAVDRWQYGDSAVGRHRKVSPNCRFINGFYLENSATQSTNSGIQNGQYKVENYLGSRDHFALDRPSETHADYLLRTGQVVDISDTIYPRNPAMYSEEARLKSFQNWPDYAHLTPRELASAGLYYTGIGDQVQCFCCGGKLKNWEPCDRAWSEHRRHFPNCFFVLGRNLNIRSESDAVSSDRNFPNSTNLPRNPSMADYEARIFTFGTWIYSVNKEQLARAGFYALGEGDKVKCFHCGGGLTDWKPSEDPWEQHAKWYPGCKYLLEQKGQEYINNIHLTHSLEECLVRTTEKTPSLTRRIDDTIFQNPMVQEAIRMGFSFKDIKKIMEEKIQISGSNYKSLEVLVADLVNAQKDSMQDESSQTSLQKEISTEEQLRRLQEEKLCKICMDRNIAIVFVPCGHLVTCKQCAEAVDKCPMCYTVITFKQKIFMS

`C=C(CCCC)/C(=C/C[C@@H](OC(=O)c1ccncc1)c1cccc(OCCO)c1)c1cnc2ccccc2c1`: the z-score in [1] was -0.021; in [2], 1.14; in [3] it was -0.681; in [4], -2.65; in [5] it was -1.5; in assay [6], 1.99. In addition, the z-score is -0.891 (inactive) in assay [7]; -0.497 in assay [8]; 0.117 in assay [9]; 0.586 (inactive) in assay [10]; 0.0976 in [11]; -1.17 (inactive) in assay [12]. In addition, the z-score in assay [13] was -0.369 (inactive); in [15], 2.24 (inactive); in assay [16], 0.264 (inactive); in assay [17], 0.879 (inactive); in [18], 0.357 (inactive); in [19], 0.0765. Also, the figures for the composite z-score in assay [14] and in assay [20] were -2.5 (inactive) and -0.0261, respectively.
As to `[N-]=[N+]=Nc1ccccc1[C@H]1OC(c2ccc(OCCCO)cc2)=N[C@@]1(CCS(=O)(=O)c1ccccc1)C(=O)N1CCCCC1`, the z-score in assay [1] was -0.851; in assay [2], 1.5; in assay [3], -0.641; in [4], -1.56; in assay [5], -2.7; in [6] it was 0.43. In addition, the z-score was -0.903 (inactive) in assay [7]; -0.877 in assay [8]; -0.801 in assay [9]; -1.01 (inactive) in [10]; 0.186 in [11]; -0.0728 (inactive) in assay [12]. In addition, the z-score in assay [13] is -1.63 (inactive); in assay [15] it was 0.715 (inactive); in assay [16], 0.836 (inactive); in [17], 0.21 (inactive); in [18], -0.714 (inactive); in [19] it was -1.64. For the same molecule, the composite z-score in assay [14] was -0.792 (inactive); in assay [20], -0.0884.
As to `CC(C)N1CC=CC23O[C@@H]4C=CCOC(=O)[C@@H]4[C@H]2C(=O)N(C(C)CO)[C@@H]3C1=O` (stereo not given in full), the z-score in assay [1] is -0.327; in assay [2], -0.153; in [3] it was -0.719; in [4], 1.15; in assay [5], -0.186; in assay [6] it was -0.664. For the same molecule, the z-score in assay [7] was -0.668 (inactive); in assay [8], -0.166; in [9], 0.462; in assay [10] it was 0.226 (inactive); in assay [11], 0.629; in [12], 0.433 (inactive). Further, the z-score is 0.273 (inactive) in assay [13]; 0.578 (inactive) in [15]; -0.603 (inactive) in assay [16]; 0.17 (inactive) in assay [17]; -0.155 (inactive) in [18]; 0.0803 in [19]. Besides, the composite z-score in assay [14] was -0.218 (inactive); in [20] it was 0.226.
For the molecule `CCOC(=O)C1=CC[C@@H](c2ccccc2C(F)(F)F)N(S(=O)(=O)c2ccc(C)cc2)C1`, the z-score in assay [1] is -0.82; in assay [2] it was 0.605; in [3] it was 1.31; in [4], -0.925; in assay [5] it was -1.28; in assay [6], 2.51. For the same molecule, the z-score is 0.0742 (inactive) in [7]; -0.226 in [8]; -0.435 in [9]; -1.27 (inactive) in assay [10]; -0.217 in assay [11]; -3.44 (inactive) in assay [12]. The z-score is -0.578 (inactive) in assay [13]; -0.184 (inactive) in assay [15]; -1.07 (inactive) in [16]; -0.346 (inactive) in assay [17]; 0.984 (inactive) in assay [18]; -0.338 in assay [19]. Further, the composite z-score is -2.99 (inactive) in assay [14] and -0.12 in [20].
Turning to `C=CCN1C(=O)[C@]2(CC=C)N=C(c3ccc(OCCCO)cc3)O[C@@H]2c2ccccc21`, the z-score in assay [1] is -1.23; in [2] it was 0.931; in assay [3] it was -1.82; in [4], -3.48; in assay [5], -3.86; in assay [6], -1.12. For the same molecule, the z-score was 2.63 (inactive) in assay [7]; -1.16 in assay [8]; -2.38 in assay [9]; -1.95 (inactive) in assay [10]; -0.956 in assay [11]; -2.51 (inactive) in assay [12]. For the same molecule, the z-score was -3.23 (inactive) in [13]; 1.26 (inactive) in [15]; 0.506 (inactive) in assay [16]; 0.578 (inactive) in assay [17]; 0.509 (inactive) in assay [18]; -3.09 in assay [19]. Besides, the figures for the composite z-score in [14] and in assay [20] were 0.0306 (inactive) and 0.197, respectively.
Turning to `O=C1O[C@@H](c2ccccc2)[C@@H](c2ccccc2)N2[C@@H](c3ccc(O)cc3)[C@]3(C(=O)Nc4ccc(C#CCCO)cc43)[C@@H](C(=O)Nc3nc4ccccc4s3)[C@H]12`, the z-score in assay [1] was 1.06; in assay [2], 0.225; in assay [3] it was 0.609; in assay [4], -2.66; in [5] it was -2.65; in [6], -3.79. The z-score in assay [7] was -1.3 (inactive); in [8], -0.503; in assay [9], -1.03; in assay [10] it was 0.621 (inactive); in [11] it was 0.43; in assay [12], 0.442 (inactive). For the same molecule, the z-score is 0.307 (inactive) in assay [13]; 0.513 (inactive) in assay [15]; 0.948 (inactive) in assay [16]; -0.0791 (inactive) in assay [17]; 0.282 (inactive) in [18]; 0.73 in assay [19]. Also, the composite z-score is -0.292 (inactive) in assay [14] and -0.0918 in [20].
For the molecule `NC(=O)NCC#Cc1ccc2c(c1)[C@]1(C(=O)N2)[C@H](C(=O)O)[C@H]2C(=O)O[C@H](c3ccccc3)[C@H](c3ccccc3)N2[C@@H]1c1ccccc1OCCO`, the z-score in assay [1] was 0.789; in assay [2], 1.03; in [3] it was 0.728; in [4] it was 1.33; in assay [5], 1.35; in assay [6], -0.867. The z-score in [7] was -0.377 (inactive); in assay [8], -0.0612; in assay [9], 0.997; in assay [10], 0.877 (inactive); in [11] it was 1.03; in assay [12], -1.81 (inactive). The z-score in [13] is 0.837 (inactive); in assay [15], 2.75 (inactive); in assay [16], -0.888 (inactive); in assay [17] it was 0.525 (inactive); in [18], 1.16 (inactive); in assay [19] it was 1. Moreover, the values for the composite z-score in [14] and in assay [20] were -0.988 (inactive) and -0.0599, respectively.
In the case of `CC(C)C(CO)N1C(=O)[C@]2(C)C3C(=O)OCCC/C=C\[C@H]3OC23C=CCN(c2ccc(Cl)cc2)C(=O)[C@@H]13` (stereo not given in full), the z-score in [1] was -0.0554; in assay [2], -0.199; in assay [3] it was 1.08; in assay [4], 0.547; in assay [5], 0.163; in [6], -0.484. Moreover, the z-score in assay [7] is -0.52 (inactive); in assay [8], -0.634; in assay [9], -0.0291; in assay [10], -0.503 (inactive); in assay [11], -0.575; in assay [12], 0.0095 (inactive). Further, the z-score was -0.581 (inactive) in assay [13]; -0.36 (inactive) in [15]; -0.3 (inactive) in assay [16]; -0.391 (inactive) in assay [17]; -0.261 (inactive) in assay [18]; -0.713 in [19]. Besides, the composite z-score in assay [14] is -1.04 (inactive); in [20] it was 0.117.
Regarding `CCCC=C(CCC)[C@@H](NP(=O)(c1ccccc1)c1ccccc1)c1ccc(C(F)(F)F)cc1`, the z-score is -0.779 in assay [1]; -0.531 in assay [2]; -0.365 in assay [3]; 0.463 in [4]; 0.218 in assay [5]; -0.497 in [6]. Besides, the z-score in assay [7] was -1.53 (inactive); in [8], 0.72; in assay [9] it was -0.379; in assay [10], 0.472 (inactive); in [11] it was 1.02; in assay [12] it was 0.534 (inactive). Moreover, the z-score is 0.839 (inactive) in assay [13]; -0.511 (inactive) in assay [15]; -0.359 (inactive) in assay [16]; 0.3 (inactive) in assay [17]; -0.93 (inactive) in assay [18]; 0.495 in [19]. Further, the composite z-score in assay [14] was 0.0197 (inactive); in assay [20], 0.328.

Values taken from PubChem BioAssay.
